Data reported in PubChem BioAssay (EPA / NIEHS).
Results filed as inconclusive are left out. The source holds several records for some structures; these can differ, active in one and inactive in another. Active and inactive are the calls of the source. How the source made its calls, unless noted: active means hit-call score of the fitted dose curve at least 0.9, where 1 is the maximum; inactive means score below 0.9.

Tests used:
[1] = target: human RAR-related Orphan Receptor beta (RORb), RORB (gene 6096) (UniProt Q92753); assay: ATG_RORb_TRANS: Attagene TRANS-FACTORIAL HepG2 Assay for human RAR-related Orphan Receptor beta (RORb) (AID 2283010; active means hit-call score of the fitted dose curve at least 0.9, where 1 is the maximum;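 on AC50: potency for increased reporter mRNA meaning activation of RORb-Gal4 chimera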)
In short: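 Read-out is reporter mRNA induction, quantified by RT-PCR with fluorescent capillary electrophoresis, 24 h post-dose in transiently transfected HepG2 expressing exogenous NR-Gal4 chimera. Activity fitted upward versus DMSO.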

[2] = target: human RAR-related Orphan Receptor gamma (RORg), RORC (gene 6097) (UniProt P51449); assay: ATG_RORg_TRANS: Attagene TRANS-FACTORIAL HepG2 Assay for human RAR-related Orphan Receptor gamma (RORg) (AID 2283011; active means hit-call score of the fitted dose curve at least 0.9, where 1 is the maximum;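 on AC50: potency for induction of reporter transcripts above DMSO so activators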)
In short: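 Reporter transcripts from a transfected RORg-GAL4 chimera in HepG2 cells were quantified 24 h after dosing by RT-PCR, 6-FAM labelling, HpaI digestion and capillary electrophoresis; increases over DMSO baseline were fitted.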

[3] = target: Retinoic acid receptor RXR-alpha (Homo sapiens) (UniProt P19793); assay: ATG_RXRa_TRANS: Attagene TRANS-FACTORIAL HepG2 Assay for human Retinoid X Receptor alpha (RXRa) (AID 2283012; active means hit-call score of the fitted dose curve at least 0.9, where 1 is the maximum)
In short: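 TRANS format reporting activity of exogenous RXRa-Gal4 chimera in transiently transfected HepG2, 24 h exposure. Reporter transcripts quantified by RT-PCR with capillary electrophoresis, with gain of signal scored relative to DMSO.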

[4] = target: human Retinoid X Receptor beta (RXRb), RXRB (gene 6257) (UniProt P28702); assay: ATG_RXRb_TRANS: Attagene TRANS-FACTORIAL HepG2 Assay for human Retinoid X Receptor beta (RXRb) (AID 2283013; active means hit-call score of the fitted dose curve at least 0.9, where 1 is the maximum)
In short: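 Readout is reporter transcript induction after 24 h dosing. It is measured by RT-PCR of total RNA followed by fluorescent capillary electrophoresis. HepG2 liver cells carry transfected multiple reporter units driven by an exogenous RXRb-Gal4 fusion; activity is relative to DMSO.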

[5] = read-out: E-selectin (Homo sapiens) (UniProt P16581); assay: BSK_3C_Eselectin: BioMAP Diversity Plus: 3C Assay for Eselectin Biomarker Activity (AID 2283015); details: primary human endothelial cells (HUVEC); actives raise or lower the signal
In short: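 E-selectin ELISA readout, fitted bidirectionally relative to DMSO, taken 24 h post-dosing in HUVEC cultures of the 3C system. Overt cytotoxicity tracked with sulforhodamine B staining of parallel wells.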

[6] = read-out: Interleukin-1 alpha (IL1a), IL1A (gene 3552); assay: BSK_BE3C_IL1a: BioMAP Diversity Plus: BE3C Assay for Interleukin-1 alpha (IL1a) Biomarker Activity (AID 2283016); details: primary human bronchial epithelial cells; actives raise or lower the signal
In short: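 IL-1a measured by ELISA after 24 h treatment of human primary bronchial epithelial cells, with gain or loss of signal fitted versus DMSO. Parallel cultures stained with SRB gauge overt cytotoxicity.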

[7] = read-out: Monocyte Chemoattractant Protein-1 (MCP1), CCL2 (gene 6347); assay: BSK_3C_MCP1: BioMAP Diversity Plus: 3C Assay for Monocyte Chemoattractant Protein-1 (MCP1) Biomarker Activity (AID 2283017); details: primary human endothelial cells (HUVEC); actives raise or lower the signal
In short: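 MCP-1 was measured by ELISA 24 h after dosing in primary HUVEC 3C cultures and fitted in both directions relative to DMSO; cytotoxicity was checked by SRB total-protein staining in parallel wells.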

[8] = read-out: Monocyte Chemoattractant Protein-1 (MCP1), CCL2 (gene 6347); assay: BSK_4H_MCP1: BioMAP Diversity Plus: 4H Assay for Monocyte Chemoattractant Protein-1 (MCP1) Biomarker Activity (AID 2283018); details: primary human endothelial cells (HUVEC); actives raise or lower the signal
In short: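 ELISA of MCP-1 (CCL2) 24 h after chemical dosing of HUVEC in the BioMAP 4H system. Gain or loss versus DMSO fitted; parallel SRB staining (560 nm) tracked overt cytotoxicity.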

[9] = read-out: Human Leukocyte Antigen - DR isotype (HLADR), HLA-DRA (gene 3122); assay: BSK_3C_HLADR: BioMAP Diversity Plus: 3C Assay for Human Leukocyte Antigen - DR isotype (HLADR) Biomarker Activity (AID 2283019); details: primary human endothelial cells (HUVEC); actives raise or lower the signal
In short: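 Bidirectional fitting against DMSO was applied to the HLA-DR ELISA signal from human umbilical vein endothelial cells, 24 h post-dose. Cytotoxicity came from parallel SRB total-protein staining; 3C proliferation was counted by SRB at 48 h.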

[10] = target: human Thyroid Receptor alpha (THRa1), THRA (gene 7067) (UniProt P10827); assay: ATG_THRa1_TRANS: Attagene TRANS-FACTORIAL HepG2 Assay for human Thyroid Receptor alpha (THRa1) (AID 2283014; active means hit-call score of the fitted dose curve at least 0.9, where 1 is the maximum)
In short: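 Transcripts from GAL4-UAS-driven reporters, measured after 24 h compound exposure by RT-PCR plus capillary electrophoresis of 6-FAM-labeled fragments, were fitted for gain of signal relative to DMSO. Cells: transiently transfected HepG2 expressing NR-Gal4 chimeras.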

Measured: AC50

Sequence of human RAR-related Orphan Receptor gamma (RORg), RORC (gene 6097) (P51449 whole entry, looked up, the tested form may be a part): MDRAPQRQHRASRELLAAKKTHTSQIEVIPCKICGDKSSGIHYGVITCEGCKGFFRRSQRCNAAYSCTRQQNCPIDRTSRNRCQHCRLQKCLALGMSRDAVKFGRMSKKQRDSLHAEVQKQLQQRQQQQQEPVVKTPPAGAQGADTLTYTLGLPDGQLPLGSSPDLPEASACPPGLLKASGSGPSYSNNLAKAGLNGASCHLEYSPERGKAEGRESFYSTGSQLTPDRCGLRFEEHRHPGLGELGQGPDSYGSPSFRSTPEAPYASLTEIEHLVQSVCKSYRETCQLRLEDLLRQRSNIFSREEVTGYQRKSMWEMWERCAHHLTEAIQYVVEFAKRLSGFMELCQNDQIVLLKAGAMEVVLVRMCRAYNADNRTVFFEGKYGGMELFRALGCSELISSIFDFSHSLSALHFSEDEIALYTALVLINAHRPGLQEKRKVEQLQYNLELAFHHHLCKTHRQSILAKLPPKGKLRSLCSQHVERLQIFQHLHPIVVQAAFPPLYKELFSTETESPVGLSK
Sequence of human Retinoid X Receptor beta (RXRb), RXRB (gene 6257) (P28702 whole entry, looked up, the tested form may be a part): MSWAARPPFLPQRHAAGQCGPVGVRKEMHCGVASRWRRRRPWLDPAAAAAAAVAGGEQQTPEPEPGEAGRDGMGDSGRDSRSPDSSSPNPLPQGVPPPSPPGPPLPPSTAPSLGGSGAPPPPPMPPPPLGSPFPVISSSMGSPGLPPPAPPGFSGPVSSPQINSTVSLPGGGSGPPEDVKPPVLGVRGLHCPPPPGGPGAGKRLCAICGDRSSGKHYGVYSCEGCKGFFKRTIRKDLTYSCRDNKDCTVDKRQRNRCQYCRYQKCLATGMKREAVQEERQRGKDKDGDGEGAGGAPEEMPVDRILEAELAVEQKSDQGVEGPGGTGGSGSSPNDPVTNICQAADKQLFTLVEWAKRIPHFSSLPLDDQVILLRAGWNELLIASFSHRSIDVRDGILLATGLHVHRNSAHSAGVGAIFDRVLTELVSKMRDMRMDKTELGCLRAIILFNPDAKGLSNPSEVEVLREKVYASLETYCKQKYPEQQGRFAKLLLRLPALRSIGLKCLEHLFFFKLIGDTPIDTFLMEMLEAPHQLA
Sequence of E-selectin (Homo sapiens) (P16581 whole entry, looked up): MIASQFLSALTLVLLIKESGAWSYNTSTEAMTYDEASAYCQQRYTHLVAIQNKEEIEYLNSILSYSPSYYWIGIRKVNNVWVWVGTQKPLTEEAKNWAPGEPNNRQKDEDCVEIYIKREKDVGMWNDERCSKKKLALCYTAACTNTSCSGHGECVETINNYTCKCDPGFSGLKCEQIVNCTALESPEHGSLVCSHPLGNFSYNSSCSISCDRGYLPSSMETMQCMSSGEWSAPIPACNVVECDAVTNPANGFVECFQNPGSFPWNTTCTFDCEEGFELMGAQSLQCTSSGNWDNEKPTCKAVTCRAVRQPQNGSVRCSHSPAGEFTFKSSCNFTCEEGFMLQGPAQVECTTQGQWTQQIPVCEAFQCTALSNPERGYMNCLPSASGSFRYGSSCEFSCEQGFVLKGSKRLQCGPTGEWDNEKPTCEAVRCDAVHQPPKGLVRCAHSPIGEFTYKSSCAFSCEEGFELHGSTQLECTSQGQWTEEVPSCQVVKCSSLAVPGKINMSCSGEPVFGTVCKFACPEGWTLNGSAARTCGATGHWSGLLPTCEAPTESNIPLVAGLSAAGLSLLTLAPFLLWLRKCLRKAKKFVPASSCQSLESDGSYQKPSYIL
Sequence of Retinoic acid receptor RXR-alpha (Homo sapiens) (P19793 whole entry, looked up, the tested form may be a part): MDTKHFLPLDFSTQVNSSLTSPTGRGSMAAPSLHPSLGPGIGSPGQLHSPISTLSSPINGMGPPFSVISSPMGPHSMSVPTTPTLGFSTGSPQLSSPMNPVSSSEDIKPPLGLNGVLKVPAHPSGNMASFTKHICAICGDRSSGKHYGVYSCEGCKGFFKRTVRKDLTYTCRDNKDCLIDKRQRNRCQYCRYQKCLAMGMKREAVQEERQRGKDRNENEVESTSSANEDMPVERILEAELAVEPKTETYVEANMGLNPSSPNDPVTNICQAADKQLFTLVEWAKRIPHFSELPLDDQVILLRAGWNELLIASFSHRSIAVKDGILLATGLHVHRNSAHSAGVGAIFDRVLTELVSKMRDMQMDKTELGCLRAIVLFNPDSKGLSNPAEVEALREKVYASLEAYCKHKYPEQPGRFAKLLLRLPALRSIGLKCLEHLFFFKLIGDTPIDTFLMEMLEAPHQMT
Sequence of human RAR-related Orphan Receptor beta (RORb), RORB (gene 6096) (Q92753 whole entry, looked up, the tested form may be a part): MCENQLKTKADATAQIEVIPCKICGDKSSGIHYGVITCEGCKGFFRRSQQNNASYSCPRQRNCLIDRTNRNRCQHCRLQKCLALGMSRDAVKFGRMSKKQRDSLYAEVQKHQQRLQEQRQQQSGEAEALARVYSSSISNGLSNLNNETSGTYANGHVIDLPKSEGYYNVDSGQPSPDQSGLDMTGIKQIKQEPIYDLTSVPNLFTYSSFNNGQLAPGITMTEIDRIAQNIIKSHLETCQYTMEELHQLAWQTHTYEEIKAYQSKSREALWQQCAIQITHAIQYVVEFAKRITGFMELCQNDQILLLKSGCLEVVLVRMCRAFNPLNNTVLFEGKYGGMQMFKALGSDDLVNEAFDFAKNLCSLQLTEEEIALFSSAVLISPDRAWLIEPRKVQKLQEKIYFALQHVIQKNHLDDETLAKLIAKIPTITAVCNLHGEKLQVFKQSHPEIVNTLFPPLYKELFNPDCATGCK
Sequence of human Thyroid Receptor alpha (THRa1), THRA (gene 7067) (P10827 whole entry, looked up, the tested form may be a part): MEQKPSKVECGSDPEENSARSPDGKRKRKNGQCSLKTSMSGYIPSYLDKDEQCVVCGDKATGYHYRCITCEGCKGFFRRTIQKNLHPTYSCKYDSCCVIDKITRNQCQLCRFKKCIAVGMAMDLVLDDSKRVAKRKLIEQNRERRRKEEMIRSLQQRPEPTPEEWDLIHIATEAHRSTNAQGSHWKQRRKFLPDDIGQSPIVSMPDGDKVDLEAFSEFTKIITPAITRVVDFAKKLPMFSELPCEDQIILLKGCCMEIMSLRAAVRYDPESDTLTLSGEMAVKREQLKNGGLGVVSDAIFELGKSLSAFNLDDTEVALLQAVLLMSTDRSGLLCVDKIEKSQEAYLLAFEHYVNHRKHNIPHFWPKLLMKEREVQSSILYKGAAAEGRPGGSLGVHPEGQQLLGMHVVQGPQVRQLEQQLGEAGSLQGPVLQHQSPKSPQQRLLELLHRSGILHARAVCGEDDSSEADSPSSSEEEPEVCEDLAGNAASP

O=C(Cl)C(F)(F)C(F)(F)C(F)(F)C(=O)Cl
inactive: [1] | [2] | [3] | [4] | [5] | [6] | [7] | [8] | [9]

NCC(F)(F)C(F)(F)C(F)(F)C(F)(F)F
inactive: [1] | [2] | [3] | [4] | [5] | [6] | [7] | [8] | [9]

FC(F)C(F)(F)COCC1CO1 (stereo unspecified)
inactive: [1] | [2] | [3] | [5] | [6] | [7] | [8] | [9]

CCCCCOC(C)=O
inactive: [1] | [2] | [5] | [6] | [7] | [8] | [9]

O=S(=O)(O)CCC(F)(F)C(F)(F)C(F)(F)C(F)(F)C(F)(F)C(F)(F)F
inactive: [1] | [2] | [5] | [6] | [7] | [8] | [9]

OCCC(F)(F)C(F)(F)C(F)(F)C(F)(F)F
inactive: [1] | [2] | [3] | [5] | [6] | [7] | [8] | [9]

OCc1c[nH]c2ccccc12
inactive: [1] | [2] | [3] | [4] | [6] | [7] | [8]
active: [4] 9.59 µM | [5] 24.6 µM | [9] 9.29 µM

C[Si](C)(C)C(F)(F)C(F)(F)C(F)(F)F
inactive: [1] | [2] | [3] | [4] | [5] | [6] | [7] | [8] | [9]

FC(F)(F)COC(OCC(F)(F)F)OCC(F)(F)F
inactive: [1] | [2] | [3] | [4] | [5] | [6] | [7] | [8] | [9]

NNC(=O)c1ccncc1
inactive: [1] | [2] | [3] | [5] | [6] | [7] | [8] | [9]

Cc1nccn1-c1ccc(Sc2cccc(C3(C(N)=O)CCOCC3)c2)cc1
active: [6] 10.8 µM | [8] 4.95 µM | [9] 7.74 µM
inactive: [1] | [2] | [3] | [5] | [7]

OC[C@H]1O[C@@](CO)(O[C@H]2O[C@H](CO)[C@@H](O)[C@H](O)[C@H]2O)[C@@H](O)[C@@H]1O
inactive: [1] | [3] | [4] | [5] | [6] | [7] | [8] | [9]

CCc1ccc(O)c(C(C)(C)C)c1
active: [3] 39.9 µM | [4] 8.8 µM | [5] 33.3 µM | [7] 30.9 µM | [8] 25 µM | [9] 30.9 µM
inactive: [1] | [6]

O=C(O)[C@H](O)[C@@H](O)C(=O)O
inactive: [1] | [2] | [3] | [4] | [5] | [6] | [7] | [8] | [9]

COc1cc(C(C)C)c2c(c1)S(=O)(=O)N(COc1cc(=O)n3cccc(OCCN4CCCCC4)c3n1)C2=O
inactive: [3] | [10] | [7] | [8]
active: [1] 3.53 µM | [2] 3.78 µM | [5] 6.54 µM | [6] 8.48 µM | [9] 8.31 µM

CCCC(CCC)C(=O)O
inactive: [1] | [3] | [4] | [5] | [6] | [7] | [8] | [9]

COS(C)(=O)=O
inactive: [1] | [2] | [3] | [4] | [5] | [6] | [7] | [8] | [9]

CCCCCCOC(=O)CC(CC(=O)OCCCCCC)(OC(=O)CCC)C(=O)OCCCCCC
inactive: [1] | [2] | [3] | [5] | [6] | [7] | [8] | [9]

O=C(O)c1ccc2c(c1)nc(C(=O)NC1CCN(C3CC3)CC1)n2Cc1cc(-c2ccc(Cl)s2)on1
active: [9] 1.6 µM
inactive: [1] | [2] | [5] | [6] | [7] | [8]

CCN(CC)C(=S)SSC(=S)N(CC)CC
inactive: [1] | [2] | [3] | [4]
active: [5] 34.8 µM | [6] 16.3 µM | [7] 30.6 µM | [8] 24.6 µM | [9] 12.4 µM

C[C@]12C=CC(=O)C=C1CC[C@H]1[C@@H]3C[C@@H](O)[C@](O)(C(=O)CO)[C@@]3(C)C[C@H](O)[C@@]12F
inactive: [1] | [2] | [3] | [4] | [5] | [6] | [7] | [8] | [9]

FC(F)(F)C(F)(F)C(F)(F)C(F)(F)C(F)(F)C(F)(F)I
inactive: [1] | [2] | [3] | [4] | [5] | [6] | [7] | [8] | [9]
active: [4] 91.3 µM

CCOC(N)=O
inactive: [1] | [2] | [3] | [5] | [6] | [7] | [8] | [9]

O=S(=O)(O)c1ccc(N=Nc2c(O)ccc3cc(S(=O)(=O)O)ccc23)cc1
inactive: [1] | [3] | [4] | [5] | [6] | [7] | [8] | [9]

CCCCCCCC1CCC(=O)O1 (stereo unspecified)
inactive: [2] | [3] | [4] | [5] | [6] | [7] | [8] | [9]

OCc1ccccc1
active: [3] 5.67 µM | [4] 1.09 µM
inactive: [2] | [3] | [5] | [6] | [7] | [8] | [9]

CCOc1ccc2[nH]cc(C(=O)NCc3ccccc3)c(=O)c2n1
inactive: [3] | [4] | [10] | [5] | [6] | [7] | [8] | [9]

c1ccc(C(O[C@@H]2CCCN(CCc3ccc4c(c3)OCO4)C2)c2ccccc2)cc1
inactive: [2] | [4] | [5] | [6] | [7]
active: [8] 23.6 µM | [9] 30.8 µM

S=P(N1CC1)(N1CC1)N1CC1
inactive: [2] | [3] | [4] | [5] | [6] | [7] | [8] | [9]

CCCCCCCCN(C)C
inactive: [2] | [3] | [4] | [5] | [6] | [7] | [8] | [9]

NC(=O)NN=Cc1ccc([N+](=O)[O-])o1
inactive: [2] | [5] | [6] | [7] | [8] | [9]

CCc1cccc(CC)c1N
inactive: [2] | [5] | [6] | [7] | [8] | [9]
active: [4] 100 µM

Cc1ncc([C@@H](CCCCCCc2ccc3c(n2)NCCC3)CC(=O)O)cn1
inactive: [2] | [3] | [4] | [5] | [6] | [7] | [8] | [9]

CCCc1ccccc1
inactive: [3] | [4] | [5] | [6] | [7] | [8] | [9]
